Where a name gives a salt, the structure may show the parent alone.

This assay concerns 786-O. Briefly: Euclidean distance of Cell Painting phenotypic profile (signed KS, 77 features) to DMSO centroid (dimensionless distance); 5 or 10 uM (library dependent); higher = stronger phenotypic change vs DMSO (phenoactivity). As to conditions: 48 h. The gist of the method: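 Phenoactivity is defined as the Euclidean distance from a compound profile to the median vehicle profile. Each profile comprised 77 Harmony features, scored as signed Kolmogorov-Smirnov statistics versus same-plate vehicle wells, then plate-position corrected, correlation-weighted and replicate-averaged at the top dose. Five cancer lines and one healthy fibroblast line were exposed to library compounds for 48 h at 10 or 5 uM (0.1% DMSO final).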
`CNC1CCCN(c2c(F)cc3c(=O)c(C(=O)O)cn(C4CC4)c3c2OC)C1` (stereo not drawn) [Balofloxacin Dihydrate] returned an Euclidean distance of 0.976.
To `OCCN1CCN(CCCN2c3ccccc3Sc3ccc(C(F)(F)F)cc32)CC1` [Fluphenazine dihydrochloride] belongs 1.98; to `O=C(O)CCCCC(CCSCc1ccccc1)SCc1ccccc1` (stereo not drawn), 0.848.
`CCOC(=O)Nc1ccc(NCc2ccc(F)cc2)nc1N` [Flupirtine maleate] returned an Euclidean distance of 1.54.
To `N=C(N)NC(=N)N1CCOCC1` [Moroxydine HCl] belongs 1.5.
In turn, `O=C(Nc1c(Cl)cncc1Cl)c1ccc(OC(F)F)c(OCC2CC2)c1` [Roflumilast] showed an Euclidean distance of 1.07.
Then `C[N+](C)(C)NCCC(=O)[O-]` [Mildronate], with 1.41; and `CCN(CC)Cc1ccc2cc(COC(=O)Nc3ccc(C(=O)NO)cc3)ccc2c1` [Givinostat (ITF2357)], with 2.68; and `CCN(CC)CCCC(C)Nc1c2ccc(Cl)cc2nc2ccc(OC)cc12` (stereo not drawn) [Quinacrine Dihydrochloride Dihydrate], with 4.25.
`CC/C(=C(/CC)c1ccc(O)cc1)c1ccc(O)cc1` [Diethylstilbestrol] showed an Euclidean distance of 0.795.
Regarding `CO/N=C(\C(=O)N[C@@H]1C(=O)N2C(C(=O)O)=C(CSc3nc(=O)c(O)nn3C)CS[C@H]12)c1csc(N)n1` [Ceftriaxone Sodium Trihydrate], the Euclidean distance is 1.01.
Regarding `CCN(CC)C(=O)/C(C#N)=C/c1cc(O)c(O)c([N+](=O)[O-])c1` [Entacapone], the Euclidean distance is 0.439.
Turning to `C[C@H]1COc2c(C3(N)CC3)c(F)cc3c(=O)c(C(=O)O)cn1c23` [Pazufloxacin mesylate], the Euclidean distance amounted to 1.
